Test results reported in PubChem BioAssay (Tox21).
Results filed as inconclusive are left out. Calls of active or inactive are those of the source. Unless noted, the call rests on the fitted dose curve; in most records, active means well fitted curve in the direction sought with a large enough effect in the repeat runs; inconclusive means weak or mixed curves; inactive means no such curve, though single readings can be large; an effect the other way counts as inactive or inconclusive.

Key:
[1] = qHTS assay for small molecules that induce genotoxicity in human embryonic kidney cells expressing luciferase-tagged ATAD5 (AID 651632); conditions: HEK293T ATAD5-luciferase induction, 16 h; series mostly up to 83.3 µM; further: nearly all actives have a fitted effect of over 15% in size
Procedure, shortened: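 Concentration-response screen for ATAD5 upregulation in HEK293T luciferase reporter cells; 16 hr treatment at 37C, then luminescence after 30 min with Amplite at room temperature.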

[2] = qHTS assay for small molecule agonists of the p53 signaling pathway - cell viability (AID 651633; calls by dose curve;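 further: p53RE-bla HCT reporter cells with a stable beta-lactamase p53 reporter; nearly all actives have a fitted effect of over 30% in size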); conditions: p53RE-bla HCT-116 viability, ATP luminescence, 16 h; series mostly up to 83.3 µM
Procedure, shortened: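 p53RE-bla cells were treated with compound for 16 hours at 37 C. Cytotoxicity was then measured as CellTiter-Glo luminescence after 30 min at room temperature.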

[3] = qHTS assay for small molecules that induce genotoxicity in human embryonic kidney cells expressing luciferase-tagged ATAD5 - cell viability (AID 651634; calls by dose curve; further: nearly all actives have a fitted effect of over 25% in size); conditions: HEK293T ATAD5-luc cells viability, CellTiter-Fluor, 15.5 h; series mostly up to 83.3 µM
Procedure, shortened: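 15.5 hr compound or vehicle exposure of HEK293T cells expressing luciferase-tagged ATAD5 at 37C; live-cell protease activity is read by fluorescence after 30 min of CellTiter-Fluor.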

[4] = qHTS assay for small molecule disruptors of the mitochondrial membrane potential - cell viability (AID 720634; calls by dose curve;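 further: human HepG2 liver cancer cells; nearly all actives have a fitted effect of over 20% in size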); conditions: HepG2 viability, ATP luminescence (CellTiter-Glo), 1 h; series mostly up to 83.2 µM
Procedure, shortened: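 In this qHTS format, HepG2 cells plated overnight were pinned with compound, incubated 1 hr, and assayed for ATP luminescence with CellTiter-Glo after m-MPI dye addition.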

[5] = qHTS assay to test for compound auto fluorescence at 590 nm (red) in HepG2 cells (AID 720674); conditions: HepG2 autofluorescence, red 540/590 nm, 1 h; series mostly up to 91.3 µM
Procedure, shortened: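 HepG2 cells, 2,000 per well in MEM with 10% FBS, attached overnight at 37 C, then got 23 nL compound or DMSO. After 1 hr at 37 C, 5% CO2, red fluorescence was read at 540/590 nm against Rose Bengal sodium as reference.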

[6] = qHTS assay to test for compound auto fluorescence at 590 nm (red) in HEK293 cells (AID 720679); conditions: red autofluorescence 540/590 nm; series mostly up to 91.3 µM
Procedure, shortened: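 Autofluorescence equivalency to Rose Bengal sodium, 540/590nm, in HEK293 cells exposed overnight to 23 nL compound per well.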

[7] = qHTS assay to test for compound auto fluorescence at 460 nm (blue) in HEK293 cell free culture (AID 720681); conditions: cell-free medium, autofluorescence 405/460 nm (blue); series mostly up to 91.3 µM
Procedure, shortened: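 Compounds were added to cell-free DMEM with 10% FBS and fluorescence read directly. The blue channel used 405 nm excitation and 460 nm emission, with triamterene as the reference fluorophore.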

[8] = qHTS assay to test for compound auto fluorescence at 535 nm (green) in HEK293 cell free culture (AID 720682); conditions: cell-free medium, green autofluorescence 485/535 nm; series mostly up to 91.3 µM
Procedure, shortened: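 Steps: dispense DMEM/10% FBS into empty wells; pin in compound or DMSO; measure fluorescence at 485/535 nm. Values are fluorescein equivalents.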

[9] = qHTS assay to test for compound auto fluorescence at 590 nm (red) in HEK293 cell free culture (AID 720683); conditions: cell-free medium autofluorescence, Ex540/Em590 red; series mostly up to 91.3 µM
Procedure, shortened: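 Cell-free wells of DMEM with 10% FBS received compound, and intrinsic fluorescence was read at excitation/emission 540/590 nm. Values expressed as equivalence to Rose Bengal sodium.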

[10] = qHTS assay to test for compound auto fluorescence at 590 nm (red) in HepG2 cell free culture (AID 720684); conditions: cell-free medium autofluorescence, red 540/590 nm; series mostly up to 91.3 µM
Procedure, shortened: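 Auto fluorescence equivalency versus Rose Bengal sodium, red channel Ex/Em 540/590 nm; compounds in cell-free MEM/10% FBS; DMSO vehicle control.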

[11] = qHTS assay to test for compound auto fluorescence at 460 nm (blue) in HepG2 cell free culture (AID 720685); conditions: Cell-free culture medium, blue autofluorescence 405/460 nm; series mostly up to 91.3 µM
Procedure, shortened: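 Cell-free plates of MEM plus 10% FBS received 23 nL compound or DMSO vehicle; blue-channel (405/460 nm) intensity scored against triamterene as reference fluorophore.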

[12] = qHTS assay to test for compound auto fluorescence at 535 nm (green) in HepG2 cell free culture (AID 720686); conditions: Cell-free medium, green autofluorescence 485/535 nm; series mostly up to 91.3 µM
[13] = qHTS assay to test for compound auto fluorescence at 460 nm (blue) in HepG2 cells (AID 720687); conditions: autofluorescence 405/460 nm, 1 h; series mostly up to 91.3 µM
Procedure, shortened: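 HepG2 cells in MEM with 10% FBS, attached overnight at 37 C, were exposed to compound or DMSO for 1 hr at 37 C, 5% CO2. Blue fluorescence was read at 405/460 nm, with triamterene as reference fluorophore.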

[14] = qHTS assay to test for compound auto fluorescence at 535 nm (green) in HepG2 cells (AID 720675); conditions: green autofluorescence 485/535 nm, 1 h; series mostly up to 91.3 µM
[15] = qHTS assay to test for compound auto fluorescence at 535 nm (green) in HEK293 cells (AID 720680); conditions: green autofluorescence 485/535 nm; series mostly up to 91.3 µM
[16] = target: Glucocorticoid receptor (Homo sapiens) (UniProt P04150); test: qHTS assay to identify small molecule agonists of the glucocorticoid receptor (GR) signaling pathway (AID 720691; active means well fitted activation curve with a large enough effect in the signal ratio in the repeat runs, not every such curve was filed as active; the % refers to the signal ratio); conditions: GR-bla HeLa, beta-lactamase reporter ratio, 18 h; series mostly up to 62.4 µM
Procedure, shortened: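 Measures GR pathway activation through a GRE-beta-lactamase reporter stably integrated in HeLa cells, with 18 h compound treatment at 37 C and fluorescence detection using a FRET substrate.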

[17] = target: Glucocorticoid receptor (Homo sapiens) (UniProt P04150); test: qHTS assay to identify small molecule antagonists of the glucocorticoid receptor (GR) signaling pathway (AID 720692; active means well fitted inhibition curve with a large enough effect in the signal ratio in the repeat runs, not every such curve was filed as active; the % refers to the signal ratio); conditions: GR-bla HeLa, beta-lactamase FRET ratio, dexamethasone-stimulated, 18 h; series mostly up to 58.5 µM
Procedure, shortened: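 Tox21 10K library screened in concentration-response for blockade of dexamethasone (5 nM final)-induced GRE-bla reporter activity in HeLa cells; 18 h treatment, fluorescence read.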

[18] = qHTS assay to test for compound auto fluorescence at 460 nm (blue) in HEK293 cells (AID 720678); conditions: blue autofluorescence 405/460 nm; series mostly up to 91.3 µM
Procedure, shortened: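 Auto fluorescence in the blue band was quantified as triamterene equivalency. HEK293 cells were seeded at 2,000/well, dosed after a 4-5 hr attachment, and kept overnight at 37C before the 405/460 nm reading.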

Measured: Potency

Glucocorticoid receptor (Homo sapiens), sequence (P04150 whole entry, looked up): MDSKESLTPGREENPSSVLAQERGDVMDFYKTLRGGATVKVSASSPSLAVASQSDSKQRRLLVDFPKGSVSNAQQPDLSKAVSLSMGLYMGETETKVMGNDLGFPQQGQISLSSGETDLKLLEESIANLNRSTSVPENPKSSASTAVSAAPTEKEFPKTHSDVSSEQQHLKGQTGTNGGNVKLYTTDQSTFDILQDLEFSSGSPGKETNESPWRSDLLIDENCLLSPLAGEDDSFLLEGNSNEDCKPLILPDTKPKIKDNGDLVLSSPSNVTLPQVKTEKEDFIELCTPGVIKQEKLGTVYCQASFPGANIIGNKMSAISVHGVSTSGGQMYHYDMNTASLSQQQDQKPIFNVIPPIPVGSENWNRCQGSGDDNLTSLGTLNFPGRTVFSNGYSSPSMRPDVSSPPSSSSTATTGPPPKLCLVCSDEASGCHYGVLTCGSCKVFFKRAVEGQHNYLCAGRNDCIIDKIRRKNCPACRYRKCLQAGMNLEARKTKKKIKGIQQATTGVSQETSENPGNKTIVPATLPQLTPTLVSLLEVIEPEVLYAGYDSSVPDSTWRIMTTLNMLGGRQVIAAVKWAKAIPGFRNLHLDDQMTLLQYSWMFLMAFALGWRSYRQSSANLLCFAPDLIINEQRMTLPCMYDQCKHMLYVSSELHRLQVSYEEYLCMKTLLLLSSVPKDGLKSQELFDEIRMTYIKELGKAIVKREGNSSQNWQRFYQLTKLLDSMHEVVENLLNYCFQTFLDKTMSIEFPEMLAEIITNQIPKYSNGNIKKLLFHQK

C[CH2][Ge]([Cl])([CH2]C)[CH2]C
not listed: [14] | [15] | [16] | [17] | [18]
inactive: all other assays above

CCOc1ccc(NC(=O)OC(C)C)cc1OCC
not listed: [4] | [11] | [18]
inactive: all other assays above

CCC(C)(C)C1CCC(=O)CC1
not listed: [11] | [16] | [17] | [18]
inactive: all other assays above

CCC(=O)c1ccc(O)cc1
not listed: [3] | [12]
inactive: all other assays above

C=CCOCC(O)CCl (centres undefined)
not listed: [6]
inactive: all other assays above

C[Si]1(C)N[Si](C)(C)N[Si](C)(C)N1
not listed: [6] | [16] | [17]
inactive: all other assays above

Cc1ccccc1C
not listed: [14] | [17] | [18]
inactive: all other assays above

CCC(C)(CCC(C)C)C(=O)[O-].CCC(C)(CCC(C)C)C(=O)[O-].[Zn+2] (centres undefined)
not listed: [3] | [11] | [16] | [17]
inactive: all other assays above
